The values that follow come from PubChem BioAssay (NCI).

SMILES strings stand for the structures. The panel holds about 83,000 compounds, 20% with a hit somewhere; the sample as a whole holds those more often.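 Treatment: one concentration, 48 hours, 96-well format. Scoring: percent growth, with anything below 10 considered active.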 Values without a mark were called inactive. The source made the active and inactive calls.

What all share (assay): NCI-60 one-dose screen, 48 h (100 = growth as untreated, 0 = no growth, -100 = all killed)
What all share (conditions): 10 µM unless noted

The test system of test [1] is NCI-H23 lung.
For test [2], the system named is NCI-H226 lung.
Test [3] deals with NCI-H322M lung.
In test [4] the test system is HOP-62 NSCLC.
In test [5] the test system is NCI-H460 lung.
Test [6] has as its system HOP-92 NSCLC.
The test system of test [7] is NCI-H522 lung.
Test [8] relates to A549/ATCC NSCLC.
Test [9] concerns 786-0 renal.
Test [10] relates to COLO 205 colon.

As for `COc1cc(-c2nc3ccccc3[nH]2)ccc1OCc1nnc(-c2ccc(CC(C)C)cc2)o1`, the growth in test [1] is 91.1%; in [2], 87.7%; in test [3] it was 93.8%; in test [4], 93.4%; in test [5], 98.8%; in test [6], 79.7%. Further, the growth is 93.5% in test [7], 84.2% in test [8], 93.7% in test [9] and 101% in test [10].
On to `Cc1nn(-c2cc(=O)[nH]c3ccccc23)c(N)c1C#N`, for which the growth in [1] is 106%; in test [2], 91.4%; in [3], 97%; in [4], 100%; in test [5], 104%; in test [6], 106%. The growth in test [7] is 95.6%; in test [8] it was 107%; in [9] it was 105%; in test [10], 123%.
In the case of `COc1ccc2c(c1)C(=O)/C(=C/c1ccccn1)CC2`, the growth is 74.1% in [1]; 95.8% in test [2]; 99.3% in [3]; 105% in [4]; 97.8% in test [5]; 84.1% in [6]. The growth in test [7] was 16.5%; in test [8], 95.2%; in test [9], 100%; in [10], 87.7%.
Take `C=CC(=O)Nc1cccc(-c2nc(SC)nc(NCCN3CCOCC3)c2C#N)c1`: the growth is 92.5% in test [1]; 97.1% in test [2]; 94.2% in [3]; 99.9% in [4]; 101% in test [5]; 76.1% in [6]. Also, the growth is 76% in test [7], 101% in test [8], 87.5% in test [9] and 114% in test [10].
As for `O=C(Nc1cccc2[nH]c(C(F)(F)F)nc12)c1ccc(-n2cnnn2)cc1`, the growth is 82.1% in test [1]; 92.2% in [2]; 107% in test [3]; 97.6% in test [4]; 81.9% in test [5]; 82.5% in [6]. In addition, the growth in [7] is 57.3%; in test [8], 98.1%; in test [9], 106%; in test [10], 105%.
Take `O=C1Nc2cc(-c3ccc(O)cc3)ccc2/C1=C/c1ccc[nH]1`: the growth is -16% (active) in [1]; 3.63% (active) in [2]; 6.56% (active) in test [3]; 24.4% in test [4]; 2.66% (active) in test [5]; 10.8% in [6]. For the same molecule, the growth was 1.89% (active) in test [7], 9.14% (active) in test [8], 10.9% in test [9] and 13.7% in test [10].
Consider `COc1ccc(C(=O)COc2ccc(/C=C3\Oc4ccc(OC)cc4C3=O)cc2)cc1`, for which the growth is 100% in [1]; 89.5% in [2]; 100% in test [3]; 115% in [4]; 124% in test [5]; 63.4% in test [6]. Also, the growth was -29.6% (active) in [7], 105% in [8], 114% in test [9] and 128% in test [10].
Turning to `O=C(CCN1C(=O)/C(=C/c2ccc(Cl)cc2)SC1=S)NCCCN1CCOCC1`, the growth in [1] was 101%; in test [2], 98.2%; in test [3] it was 104%; in [4], 101%; in test [5], 102%; in test [6], 102%. The growth in test [7] was 88.9%; in test [8] it was 102%; in test [9], 107%; in test [10] it was 108%.
`Cc1cc(N2CCN(c3ccnc4cc(Cl)ccc34)CC2)nc(N2CCOCC2)n1`: the growth in test [1] is 84.4%; in test [2] it was 88.6%; in test [3], 95.3%; in test [4], 91.9%; in test [5], 96.7%; in [6], 66.2%. In addition, the growth is 85.3% in test [7], 89.4% in test [8], 97.8% in [9] and 73% in test [10].
As to `O=C1/C(=C/N2N=C(c3ccc4ccccc4c3)CC2c2ccccc2O)SC(=S)N1c1cccnc1` (stereo not given), the growth in test [1] was 43.3%; in test [2], 31.7%; in test [3] it was 46%; in [4] it was 25.2%; in test [5], 15.3%; in test [6], 77%. Also, the growth in test [7] was 21.1%; in [8] it was 18.8%; in [9], 14%; in test [10], 27.3%.
As to `O=C(CCCCC(=O)N/N=C\c1ccccc1O)N/N=C\c1ccccc1O`, the growth in test [1] was 58.4%; in test [2], 52.9%; in [3] it was 27.5%; in test [4], 39.1%; in [5], 12.2%; in test [6], 64.4%. Also, the growth was 46.4% in [7], 48.9% in test [8], 19.6% in [9] and 35.4% in [10].
Take `NC(N)=N/N=C(/c1ccccc1)c1ccc(F)cc1`: the growth in test [1] is 3.78% (active); in [2], 8.06% (active); in test [3], 39.3%; in test [4], 19.7%; in test [5], 6.84% (active); in test [6] it was -16.9% (active). The growth in test [7] was -44.8% (active); in test [8] it was -15.1% (active); in [9], 18.6%; in test [10] it was -47% (active).
With `Nc1ccc(-c2cc3c(NCc4ccccc4)ncnc3s2)cc1`, the growth in test [1] is 66.6%; in [2], 65.9%; in test [3], 60.7%; in [4], 92.1%; in test [5] it was 90.7%; in test [6] it was 85.5%. In addition, the growth in test [7] was 72.5%; in [8], 70.9%; in test [9], 79.2%; in [10], 108%.
Consider `CCOC(=O)n1cc(-c2nonc2-c2cn(C)c3ncccc23)c2ccccc21`, for which the growth in [1] was 79.2%; in test [2] it was 58.7%; in test [3], 87.3%; in test [4], 87.8%; in test [5] it was 64.2%; in test [6], 66.1%. The growth in test [7] is 71.1%; in test [8] it was 82%; in [9], 88.8%; in test [10], 93%.
On to `COc1ccc(N=Nc2nccs2)c(O)c1`, for which the growth in test [1] was 79.3%; in test [2] it was 63.6%; in test [3], 88.4%; in test [4], 66.3%; in test [5], 40.4%; in [6], 52.8%. For the same molecule, the growth in test [7] was 69.2%; in test [8], 97.2%; in test [9] it was 18.9%; in test [10], 44.2%.
As to `Cc1oc(-c2ccc(Cl)cc2Cl)cc1C(=O)Nc1nccs1`, the growth is 87.4% in test [1]; 62.6% in [2]; 91.1% in [3]; 85.4% in test [4]; 60.7% in test [5]; 110% in test [6]. Besides, the growth in [7] was 89.7%; in test [8], 51.8%; in test [9], 90.7%; in test [10], 87.9%.
As to `O=C(N/N=C/c1c[nH]c2ccccc12)c1cc(-c2ccccc2)on1`, the growth in test [1] is 93.6%; in test [2] it was 87.6%; in test [3] it was 82.9%; in test [4], 98.8%; in [5] it was 98.1%; in test [6] it was 92.1%. For the same molecule, the growth in test [7] was 75%; in [8], 96.7%; in test [9], 97.9%; in [10], 113%.
`CCOC(=O)c1csc(NC(=O)COc2cccc(/C=C3\CSc4ccccc4C3=O)c2)n1`: the growth in test [1] was 9.12% (active); in [2] it was 98.1%; in test [3], 97.1%; in [4], 80.1%; in [5] it was 98.4%; in [6], -79.1% (active). Moreover, the growth in [7] was -39.2% (active); in test [8], 97.2%; in test [9] it was 87.1%; in test [10], 87.9%.
Turning to `COc1cc(-c2nn(-c3ccc(C)cc3)cc2C(=O)O)ccc1O`, the growth is 89.1% in test [1]; 102% in test [2]; 96.7% in test [3]; 88.2% in [4]; 104% in test [5]; 97.7% in [6]. Also, the growth was 79.5% in [7], 107% in test [8], 101% in test [9] and 112% in [10].
`CCOc1nc(-c2ccccc2)cc2c(O)c(C(=O)N/N=C/c3ccc(O)cc3O)[nH]c(=O)c12`: the growth in test [1] is 3.35% (active); in [2] it was 26.4%; in test [3] it was 42.2%; in [4] it was 27.1%; in test [5], 61.6%; in test [6] it was -12.1% (active). For the same molecule, the growth was 10.8% in [7], 46.2% in [8], 14.4% in [9] and 15.9% in test [10].
With `CC1CCNC(C)C1` (stereo not given), the growth is 104% in test [1]; 95.7% in test [2]; 109% in test [3]; 104% in test [4]; 105% in test [5]; 76.3% in test [6]. Besides, the growth in test [7] was 103%; in test [8] it was 112%; in test [9], 106%; in [10], 105%.
As for `NC(CSC(c1ccccc1)(c1ccccc1)c1ccc(Cl)cc1)C(=O)O` (stereo not given), the growth in test [1] was 8.79% (active); in test [2] it was 47.2%; in test [3] it was 36.5%; in test [4], 27.5%; in test [5], 7.15% (active); in test [6], -15.9% (active). Moreover, the growth is 5.69% (active) in [7], -9.59% (active) in test [8], 25.6% in test [9] and -13% (active) in [10].
Consider `COc1cc(-c2ccc3c(c2)NC(=O)/C3=C\c2ccc[nH]2)ccc1O`, for which the growth was 12.1% in test [1]; 39.6% in test [2]; 30.3% in test [3]; 27.8% in [4]; 7.55% (active) in test [5]; 57.8% in [6]. The growth was 6.78% (active) in test [7], 20.7% in test [8], 14.8% in test [9] and 25.2% in [10].
As to `Cn1cc(C(=O)c2nc(-c3c[nH]c4ccccc34)no2)c2ccccc21`, the growth in test [1] is 65.6%; in test [2], 57.3%; in test [3] it was 68.2%; in test [4], 78.9%; in test [5], 35.2%; in [6] it was 63.8%. Also, the growth in test [7] is 56.5%; in test [8], 73.7%; in test [9], 98.4%; in test [10] it was 56%.
As for `CC(=O)O[C@H]1CC[C@]2(C)[C@H]3CC=C4[C@@H]5CC(C)(C)CC[C@]5(C(=O)NCCNCCN)CC[C@@]4(C)[C@]3(C)CC[C@H]2C1(C)C`, the growth in test [1] is 70.1%; in test [2], 73.5%; in [3], 67.3%; in test [4], -86.7% (active); in test [5], -69.8% (active); in [6], -45.3% (active). Besides, the growth is -86.9% (active) in test [7], -71.1% (active) in test [8], -95.3% (active) in test [9] and -92.7% (active) in test [10].
On to `COc1cccc(-c2nc3sccn3c2-c2ccnc(NCCNS(=O)(=O)c3ccc(F)cc3)c2)c1`, for which the growth in test [1] is 27.2%; in [2], 24%; in test [3] it was 58.6%; in test [4], 43.7%; in test [5] it was 21.4%; in test [6] it was 41%. For the same molecule, the growth in test [7] was 32.3%; in test [8] it was 22.7%; in test [9], 41.6%; in [10] it was 23.4%.
Regarding `CCN(CC)c1ccc2c(c1)Oc1nc(N)c(C#N)c(N)c1C2Sc1ccc(SC)cc1` (stereo not given), the growth was -22.7% (active) in test [1]; -46.9% (active) in [2]; -15.1% (active) in test [3]; -25.3% (active) in test [4]; -15.3% (active) in [5]; -12.5% (active) in [6]. The growth is -50.8% (active) in test [7], -2.37% (active) in test [8], -39.1% (active) in [9] and -73.6% (active) in [10].
